The panel holds about 83,000 compounds, 20% with a hit somewhere; the sample as a whole holds those more often.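 The test compound was applied at a single concentration to cells in 96-well plates for 48 hours, and percent growth was recorded.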 Values without a mark were called inactive. Activity calls are given as the source filed them. Rule for the calls: active = growth percent below 10; inactive = the rest.
Tests used:
Assay in all cases: NCI-60 one-dose screen, 48 h (100 = growth as untreated, 0 = no growth, -100 = all killed)
Conditions in all cases: 10 µM
T-47D breast = system: T-47D breast
BT-549 breast = system: BT-549 breast
MDA-MB-435 melanoma = system: MDA-MB-435 melanoma
SW-620 colon = system: SW-620 colon
MCF7 breast = system: MCF7 breast
HCT-116 colon = system: HCT-116 colon
HCC-2998 colon = system: HCC-2998 colon
KM12 colon = system: KM12 colon
MDA-MB-468 breast = system: MDA-MB-468 breast

Row | SMILES | growth (T-47D breast) | growth (BT-549 breast) | growth (MDA-MB-435 melanoma) | growth (SW-620 colon) | growth (MCF7 breast) | growth (HCT-116 colon) | growth (HCC-2998 colon) | growth (KM12 colon) | growth (MDA-MB-468 breast)
1 | CC1(c2ccccc2)NC(=O)N(CC(=O)Nc2ccc(C(=O)/C=C/c3ccc(Br)cc3)cc2)C1=O (stereo not drawn) | 14.3% | 25.4% | -44% (active) | 32.7% | -42.6% (active) | -69.7% (active) | 10.5% | -27.8% (active) | -8.76% (active)
2 | COc1ccc(-c2c(N)c(=O)n(C)c3ccccc23)cc1 | 57.2% | 43% | 59.2% | 65.5% | 24.8% | 37.5% | 81.5% | 64.5% | 50.1%
3 | COc1ccc(C(C)=C(c2ccc(OCCCN(C)C)cc2)c2ccc(OCCCN(C)C)cc2)cc1 | -76.2% (active) | -78.4% (active) | -99.9% (active) | -59.4% (active) | -69.5% (active) | -72.1% (active) | -91.6% (active) | -85.5% (active) | -88% (active)
4 | O=C1Nc2ccc(Cl)cc2/C1=C/c1cccc(OCc2ccccn2)c1 | -2.11% (active) | -7.83% (active) | -39.2% (active) | -38% (active) | -0.24% (active) | -98.3% (active) | -73.2% (active) | -32.3% (active) | -30% (active)
5 | CC(C)(C)Nc1nc2cc(Cl)c(Cl)cc2nc1S(C)(=O)=O | 31.3% | -29.7% (active) | 44.6% | -74.5% (active) | 58.8% | 13.1% | 42.2% | 81.3% | -28.5% (active)
6 | COc1ccc2nc(Nc3cccc(NC(=O)c4ccc(CN5CCN(C)CC5)c(C(F)(F)F)c4)c3)ccc2c1 | -25.9% (active) | -45.8% (active) | -96% (active) | -89.7% (active) | -97.1% (active) | -15.3% (active) | -99.4% (active) | -68.1% (active) | -97.1% (active)
7 | O=C(CNc1nc(-c2ccccc2)cs1)Nc1ccc(Cl)cc1 | -34.6% (active) | -54.5% (active) | -58.5% (active) | -68.5% (active) | -85.5% (active) | -41.2% (active) | -94.6% (active) | -83.8% (active) | -81.2% (active)
8 | O=C(Nc1ccc(Cl)c(C(F)(F)F)c1)c1cncc(C#Cc2cnc3ccc(N4CCOCC4)nn23)c1 | 1.27% (active) | -14.9% (active) | 19.3% | 19.4% | -13.3% (active) | -26.7% (active) | -13.3% (active) | -21.5% (active) | -30.8% (active)
9 | CN(CCF)c1ccc(/C=C/C(=O)c2ccc(N)cc2O)cc1 | 50.7% | 64.1% | 81.8% | 90.3% | 71.1% | 73% | 88.5% | 44.4% | 51.4%
10 | Cc1ccc(F)cc1N/C=c1\s/c(=C(\C#N)C(=O)Nc2ccccc2)n(-c2ccccc2)c1=O | 76.7% | 99.7% | 98.5% | 105% | 38.8% | 42% | 92.1% | 84.8% | 53%
11 | COc1ccsc1/C=N/NC(=O)c1[nH]c2ccc(Br)cc2c1-c1ccccc1 | -2.72% (active) | 13.8% | 2.33% (active) | 18.4% | 1.13% (active) | 0.361% (active) | -5.18% (active) | -0.302% (active) | -6.2% (active)
12 | CC(=C(c1ccc(OCCCN(C)C)cc1)c1ccc(OCCCN(C)C)cc1)c1ccccc1 | -84.9% (active) | -69% (active) | -98.1% (active) | -44.9% (active) | -82.2% (active) | -10.4% (active) | -94.8% (active) | -93% (active) | -93.9% (active)
13 | COc1ccc2nc(Cl)c(-c3cc(-c4ccccc4)nc(=O)[nH]3)cc2c1 | 37.8% | 38.9% | 75.9% | 11.1% | 10.2% | 9.44% (active) | 84.9% | 18.3% | 28.5%
14 | NS(=O)(=O)c1ccc(NC(=O)CSc2ccc(-c3ccc(Cl)cc3)nn2)c(Br)c1 | 41.6% | 26.8% | 84.8% | 82.8% | 26.8% | 26.6% | 58.2% | 64.6% | -3.52% (active)
15 | C=C1CCC2C3(C)COC(c4c(F)cccc4F)OC3CCC2(C)C1C/C=C1/C(=O)OCC1O (stereo not drawn) | 1.57% (active) | -78.4% (active) | -9.65% (active) | -41.4% (active) | -12.6% (active) | -59.2% (active) | -65% (active) | -67.5% (active) | -24% (active)
16 | COc1cc(NC(=O)CSc2nnc(-c3ccc4nc(-c5ccc(Cl)cc5)[nH]c4c3)o2)cc(OC)c1OC | 13.2% | 63.1% | 67.8% | 80.1% | 29.1% | 37.1% | 110% | 70% | 58.3%
17 | Cc1cc(C)nc(NS(=O)(=O)c2ccc(N/C(N)=N/c3nccc(-c4cccs4)n3)cc2)n1 | 78.8% | 111% | 106% | 102% | 67.6% | 96.4% | 127% | 96.9% | 106%
18 | COc1nccnc1NS(=O)(=O)c1ccc(NC2=C(Cl)C(=O)c3nc(C)ccc3C2=O)cc1 | 101% | 101% | 103% | 115% | 108% | 92% | 103% | 111% | 9.69% (active)
19 | C=C[C@@]12CN3CC[C@]1(O)[C@@](C(=O)OC)(CO2)c1[nH]c2ccccc2c1C3 | 40.8% | 38.4% | 32.7% | 55% | 42.6% | 57.9% | 89.4% | 78% | -8.94% (active)
20 | COc1ccccc1NCc1ccc(CO)n1-c1ccc(C)cc1 | 77.4% | 101% | 110% | 109% | 85.3% | 80% | 114% | 105% | 97.3%
21 | O=c1cc(-c2ccccc2)oc2cc(OCCCCNCc3ccccc3)cc(O)c12 | -70.7% (active) | 78.5% | -31.5% (active) | -39.1% (active) | -64.1% (active) | -73.7% (active) | -96.7% (active) | 23.8% | -28.2% (active)
22 | CCOC(=O)CNC(=O)CN(Cc1ccccc1)C(=O)[C@@]1(C)CCC[C@]2(C)[C@H]3C[C@H]4C(C(C)C)=C[C@]3(CC[C@H]21)[C@@H]1C(=O)OC(=O)[C@@H]14 | 67.4% | 76.2% | 78.5% | 79.4% | 30.7% | 37.4% | 69.6% | 53% | 48.9%
23 | O=c1oc2ccc(-c3ccc(F)cc3F)cc2c(=O)n1-c1ccc(F)cc1 | -20.5% (active) | -25.8% (active) | 0.996% (active) | 10.2% | -4.67% (active) | 8.96% (active) | 7.52% (active) | -0.662% (active) | -29.8% (active)
24 | COc1cc2c3c(n(CCCn4ccnc4)c(=O)c2cc1OC)-c1nc2c(cc1C3=O)OCO2 | 21.8% | 29.6% | 52.2% | 37% | 7.42% (active) | 30.4% | 72.2% | 59.6% | -29.8% (active)
25 | O=C(CNc1nc(-c2ccccc2)cs1)Nc1cccc(Cl)c1 | 7.64% (active) | 25.8% | 42.1% | 35.9% | 21.8% | 27.6% | 33.2% | 23.6% | 10.7%
26 | O=C(CNc1nc(-c2ccccc2)cs1)Nc1ccc([N+](=O)[O-])cc1Cl | 12.5% | 8.83% (active) | 44% | 23.2% | 9.27% (active) | 21.4% | 7.28% (active) | 29.1% | -30.3% (active)
27 | O=C1Nc2cc(Cl)ccc2/C1=C/c1cccc(OCc2ccccc2)c1 | 14.7% | -21.8% (active) | 10.5% | 8.71% (active) | 2.6% (active) | 3.32% (active) | -39% (active) | 4.45% (active) | 11.9%

— PubChem BioAssay (NCI)
